From PubChem BioAssay (EPA / NIEHS)
Records with an inconclusive call do not appear. Active and inactive are the calls of the source. The calls were made as follows: active = hit-call score of the fitted dose curve at least 0.9, where 1 is the maximum; inconclusive = response in the unintended direction; inactive = score below 0.9.

What follows are compounds tested against human RAR-related Orphan Receptor gamma (RORg), RORC (gene 6097) (UniProt P51449) (assay: ATG_RORg_TRANS: Attagene TRANS-FACTORIAL HepG2 Assay for human RAR-related Orphan Receptor gamma (RORg) (AID 2283011)).
Procedure: ATG_TRANS is a cell-based, multiplexed-readout assay that uses HepG2, a human liver cell line, with measurements taken at 24 hours after chemical dosing in a 24-well plate.ATG_RORg_TRANS is one of 30 assay component(s) measured or calculated from the ATG_TRANS assay. It is designed to make measurements of mRNA induction, a form of inducible reporter, as detected with fluorescence intensity signals by Reverse transcription polymerase chain reaction (RT-PCR) and Capillary electrophoresis technology.Data from the assay component ATG_RORg_TRANS was analyzed into 1 assay endpoint. This assay endpoint, ATG_RORg_TRANS, was analyzed in the positive analysis fitting direction relative to DMSO as the negative control and baseline of activity. Using a type of inducible reporter, measures of mRNA for gain-of-signal activity can be used to understand the reporter gene at the transcription factor-level as they relate to the gene RORC. Furthermore, this assay endpoint can be referred to as a primary readout, because this assay has produced multiple assay endpoints where this one serves a reporter gene function. To generalize the intended target to other relatable targets, this assay endpoint is annotated to the nuclear receptor intended target family, where the subfamily is orphan.
Human liver HepG2 cells are transiently transfected with multiple reporter transcription units (MRTUs) in 6-well plates using FuGene 6 reagent (Roche; 3 ml FuGene/1 mg DNA). The MRTU constructs are regulated by a cis-regulating element (promoter). […] A major difference between the CIS and TRANS system is that in CIS activities of endogenous TFs are measured, whereas the TRANS assay evaluates changes in activities of exogenous, chimeric NR-Gal4 proteins. […] At the end of 24 hour incubation, total RNA was isolated using TriZol reagent (Invitrogen). The isolated RNA is then reverse-transcribed using oligo(dT) primer and Mo-MLV reverse transcriptase (Invitrogen) with DNAse I (Ambion) treatment for 30 min. The one-tenth of the produced cDNA was amplified by PCR using Taq DNA polymerase (Invitrogen) and two reporter sequence-specific primers. The PCR products were fluorescently labeled by primer extension with 6-arboxyfluorescein (6-FAM) 5'-labeled reporter sequence-specific primer (2 min at 95 C, 20 s at 68 C and 10 min at 72 C) and these products were digested with 5U of HpaI (New England Biolabs) for 2h at 37 C. The fragments were purified using Qiaquick PCR columns (Qiagen), analyzed on an ABI 3130xL genetic analyzer (Applied Biosystems) with peak positions identified by using a set of X-rhodamine (ROX)-labeled MapMarker1000 molecular weight standards (BioVentures). The raw capillary electrophoresis data was processed using Attagraph software (Attagene).

Chain of human RAR-related Orphan Receptor gamma (RORg), RORC (gene 6097) (P51449 whole entry, looked up): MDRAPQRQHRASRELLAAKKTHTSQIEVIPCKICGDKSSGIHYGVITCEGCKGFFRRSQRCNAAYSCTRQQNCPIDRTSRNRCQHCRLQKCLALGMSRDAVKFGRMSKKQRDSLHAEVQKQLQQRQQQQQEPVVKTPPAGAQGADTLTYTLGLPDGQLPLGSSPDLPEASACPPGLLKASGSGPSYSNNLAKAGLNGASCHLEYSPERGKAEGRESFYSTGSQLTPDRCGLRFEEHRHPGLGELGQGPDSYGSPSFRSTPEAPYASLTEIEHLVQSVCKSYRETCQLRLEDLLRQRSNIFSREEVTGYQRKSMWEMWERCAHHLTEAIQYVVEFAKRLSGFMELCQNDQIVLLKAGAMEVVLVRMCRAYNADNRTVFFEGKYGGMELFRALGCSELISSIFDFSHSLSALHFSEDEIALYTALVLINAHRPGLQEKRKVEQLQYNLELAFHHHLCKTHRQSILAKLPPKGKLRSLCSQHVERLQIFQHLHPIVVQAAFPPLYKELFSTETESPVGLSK

SMILES	outcome
CC(CO)c1ccccc1 (stereo not given)	inactive
CCCC[N+](C)(CCCC)CCCC	inactive
CCCO	inactive
CCc1cccc(O)c1	inactive
CC/C=C\CCCCO	inactive
COc1ccccc1O	inactive
O=c1cc[nH]cc1	inactive
NCCN1CCNCC1	inactive
CC(C)C(=O)OCC=Cc1ccccc1	inactive
O=C(O)c1cc2ccccc2cc1O	inactive
CC1=C(C=O)C(C)(C)CCC1	inactive
CCCCCCCCCC(=O)OCC	inactive
C[C@]12CC[C@@H]3c4ccc(O)cc4CC[C@H]3[C@@H]1CC[C@@H]2O	inactive
CC(=O)CCc1ccc(O)cc1	inactive
CCNC(=S)NCC	inactive
CCCCCCC(O)CCOC(C)=O (stereo not given)	inactive
CC(C)CCCC(C)(C)O	inactive
Cc1ccc(C(C)(C)O)cc1	inactive
CC(C)N(c1ccccc1)C(C)C	inactive
O=C1OC2(c3ccc(O)cc3Oc3cc(O)ccc32)c2ccccc21	inactive

SMILES	outcome
C1=COCCC1	inactive
CCCCCCCCCCCCOC(C)=O	inactive
O=S1(=O)CC=CC1	inactive
CC1(C)CC(N)CC(C)(CN)C1 (stereo not given)	inactive
c1coc(CNc2ncnc3nc[nH]c23)c1	inactive
CN(C)C(=O)Nc1ccccc1	inactive
O=C1CCCCCCCCCCCC(=O)OCCO1	inactive
CC12CCC(C1)C(C)(C)C2O (stereo not given)	inactive
CCCCCCCCCCCCS	inactive
c1ccc2scnc2c1	inactive
CC(O)COCC(C)O (stereo not given)	inactive
CC1(C)CC(=O)CC(C)(C)N1	inactive
CCC(=O)OCC=Cc1ccccc1	inactive
C=CC(C)CCCC(C)(C)O (stereo not given)	inactive
CC(=O)OC(C)(C)C1CC=C(C)CC1 (stereo not given)	inactive
CC(C)OB(OC(C)C)OC(C)C	inactive
CC(=N[Si](C)(C)C)O[Si](C)(C)C	inactive
CC(C)(O)C(=O)c1ccc(OCCO)cc1	inactive
O=C1CCC(=O)N1	inactive
O=S1(=O)CC(Cl)(Cl)C(Cl)(Cl)C1	inactive
